Experiment [1] in a line: Nuclear factor erythroid 2-related factor 2/antioxidant responsive element (Nrf2/ARE) small molecule agonists: luciferase reporter gene qHTS assay in human keratinocytes (AID 1919969). Also: nearly all actives have a fitted effect of over 35% in size. Also: potency is read from the fitted curve at half-maximal effect.
In experiment [2] the target is Gonadotropin-releasing hormone receptor (Homo sapiens) (UniProt P30968). Kind of experiment: Human gonadotropin-releasing hormone receptor (GnRHR) small molecule agonists, calcium flux assay in GnRHR-HEK293 cells (AID 1920063). Also: nearly all actives have a fitted effect of over 35% in size. The method, boiled down:
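Fluorescence kinetics (480 nm excitation, 540 nm emission; 3 min, 1 s steps) report calcium mobilisation in human GnRHR-HEK293 cells in agonist mode. Dye incubation: 1 h, 37 C.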

The target in experiment [3] is KiSS-1 receptor (Homo sapiens) (UniProt Q969F8). Kind of experiment: Human kisspeptin (KISS1R) small molecule agonists, calcium flux assay in KISS1R-HEK293 cells (AID 1920064; active = well fitted activation curve with a large enough effect in the repeat runs). In a few lines:
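Measures KISS1R agonism through calcium-sensitive dye fluorescence in stably transfected HEK293 cells, read for 3 min after pin-tool compound delivery; 15-point titrations in triplicate.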
Background: A change in cytosolic calcium serves as a functional read-out for many receptors and channels.

A short description of experiment [4]: G protein-coupled receptor (GPCR) small molecule agonists, calcium flux assay: HEK293 wild type cell line counter screen (AID 1920065). The method, boiled down:
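Readout: fluorescence at 480 nm excitation/540 nm emission, sampled at 1 s intervals for 3 min. Cells had been cultured 18 h, then dye-loaded 1 h at 37 C before compound or ATP addition.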

Experiment [5] in a line: p53 small molecule agonists, cell-based qHTS assay with rat liver microsomes (AID 1963578). In a few lines:
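Each plate received p53RE-bla cells, then compound, then rat liver microsomes and NADPH (both 0.5 mg/mL final). Plates were held 16 h at 37 C, and beta-lactamase activity was detected with LiveBLAzer over 2 h.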
(qHTS replaces the single test concentration by a dilution series.)

A short description of experiment [6]: p53 small molecule agonists, cell-based qHTS assay with rat liver microsomes: qHTS cell viability counter screen (AID 1963580). Also: nearly all actives have a fitted effect of over 45% in size. Also: potency is read from the fitted curve at half-maximal effect. The method, boiled down: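 HCT-116 p53RE-bla, 4,000 cells/well, 5 h pre-incubation; cpd + rat liver microsomes 0.5 mg/mL + NADPH 0.5 mg/mL (final); 16 h, 37 C; CellTiter-Glo, 30 min RT; luminescence.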
Experiment [7] in a line: p53 small molecule agonists, cell-based qHTS assay: qHTS cell viability counter screen (AID 1963581). Also: nearly all actives have a fitted effect of over 45% in size. In a few lines: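 In the same plates used for the p53 bla reporter, HCT-116 cells given compounds for 16 h at 37 C received CellTiter-Glo; luminescence was recorded 30 min later at room temperature.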
A short description of experiment [8]: p53 small molecule agonists, cell-based qHTS assay (AID 1963582; active = well fitted activation curve with a large enough effect in the signal ratio in the repeat runs, not every such curve was filed as active; the % refers to the signal ratio). The method, boiled down: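 Compounds are pin-transferred in DMSO onto p53RE-bla cells and incubated 16 h at 37 C. The B/G FRET beta-lactamase substrate is then applied for 2 h at RT and fluorescence recorded.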
Experiment [9] deals with 5-hydroxytryptamine receptor 2A (Homo sapiens) (UniProt P28223). Put plainly: 5-hydroxytryptamine receptor 2A (HTR2A) small molecule antagonists, cell-based qHTS assay (AID 1963586). Also: nearly all actives have a fitted effect of over 45% in size. Also: potency is read from the fitted curve at half-maximal effect. The method, boiled down:
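Antagonist-mode intracellular calcium assay: DOI (4 nM) added after 5 min compound pre-incubation at room temperature to dye-loaded HTR2A-CHO cells. Fluorescence followed for 3 min, sampled every second.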

For experiment [10] the target is unchanged. Put plainly: 5-hydroxytryptamine receptor 2A (HTR2A) small molecule agonists, cell-based qHTS assay (AID 1963587). Also: nearly all actives have a fitted effect of over 30% in size. The method, boiled down:
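Kinetic calcium-flux fluorescence (2 min, 1 sec intervals) after compound addition in agonist mode. HTR2A-CHO cells were cultured 18 h, then dye-loaded 1 h at 37 C.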

The target of experiment [11] is Muscarinic acetylcholine receptor M1 (Homo sapiens) (UniProt P11229). Put plainly: Cholinergic receptor muscarinic 1 (CHRM1) small molecule antagonists, cell-based qHTS assay (AID 1963588). Also: nearly all actives have a fitted effect of over 40% in size. Also: potency is read from the fitted curve at half-maximal effect. In a few lines: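 CHRM1-CHO calcium-flux assay, antagonist mode. Cells were seeded 18 h, dye-loaded 1 h at 37 C and given compound for 5 min at RT, then acetylcholine was added at 50nM. FDSS fluorescence was read 3 min; 15 concentrations, three runs.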

The target is the same in experiment [12]. Put plainly: Cholinergic receptor muscarinic 1 (CHRM1) small molecule agonists, cell-based qHTS assay (AID 1963589). Also: nearly all actives have a fitted effect of over 35% in size. In a few lines:
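Each compound was tested at 15 concentrations across three independent runs on dye-loaded CHO cells stably expressing human CHRM1, reading intracellular calcium fluorescence kinetically at 1 sec intervals.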

Experiment [13] in a line: cAMP Responsive Elements (CRE) small molecule agonists, cell-based qHTS assay (AID 1963590). In a few lines:
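Cell line: CRE-bla HEK 293T; medium DMEM/10% dialyzed FBS/0.1 mM NEAA/1 mM pyruvate/25 mM HEPES; 3 h compound exposure; beta-lactamase FRET readout after 2 h substrate loading at RT.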

A short description of experiment [14]: cAMP Responsive Elements (CRE) small molecule antagonists, cell-based qHTS assay (AID 1963591; active = well fitted inhibition curve with a large enough effect in the signal ratio in the repeat runs, not every such curve was filed as active; the % refers to the signal ratio). The method, boiled down:
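Inhibition of NKH477-driven (0.25 uM final) CRE-beta-lactamase signal in HEK293T cells, 3 h compound exposure at 37 °C, detected by FRET substrate fluorescence.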

The target of experiment [15] is Beta-2 adrenergic receptor (Homo sapiens) (UniProt P07550). Kind of experiment: Adrenergic beta2 receptor (ADRB2) small molecule antagonists, cell-based qHTS assay (AID 1963592). Also: series mostly up to about 92 µM; nearly all actives have a fitted effect of over 50% in size. The method, boiled down: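 Cells (CHO, stable ADRB2 overexpression) incubated 18-20hr at 37C; compounds added from DMSO; agonist mix (1nM isoproterenol, 100uM IBMX, 25uM Ro-20-1724) added; 0.5hr RT; d2-cAMP and anti-cAMP-cryptate added; 1hr RT; 665/615 nm read.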

Experiment [16] has as its target D(2) dopamine receptor (Homo sapiens) (UniProt P14416). Kind of experiment: Dopamine D2 receptor (DRD2) small molecule agonists, cell-based qHTS assay (AID 1963594). Also: nearly all actives have a fitted effect of over 35% in size. In a few lines: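 cAMP accumulation in DRD2-HEK293 cells measured by HTRF after 1 h detection; compounds added 10 min before NKH477 (200nM […]) forskolin-analogue stimulation, 30 min at room temperature, with Ro20-1724 present at 0.1 mM final.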

Experiment [17] shares this target. Put plainly: Dopamine D2 receptor (DRD2) small molecule antagonists, cell-based qHTS assay (AID 1963595; active = well fitted inhibition curve with a large enough effect in the signal ratio in the repeat runs, with a control signal flat; the % refers to the signal ratio; also: potency is read from the fitted curve at half-maximal effect). In a few lines: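 Antagonist mode in DRD2-HEK293 cells: after compound addition with 0.1 mM Ro20-1724, cells received quinpirole (12 nM) and NKH477 (200 nM) for 30 min at room temperature; HTRF cAMP read after 1 h detection.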
Experiment [18] is described as follows: p53 small molecule agonists, cell-based qHTS assay with human liver microsomes: qHTS cell viability counter screen (AID 1963579). Also: nearly all actives have a fitted effect of over 45% in size. Also: potency is read from the fitted curve at half-maximal effect. In a few lines:
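Tox21 library compounds, delivered from DMSO stocks, were tested on p53RE-bla cells together with 0.5 mg/mL human liver microsomes and 0.5 mg/mL NADPH (final) over 16 h at 37 C; CellTiter-Glo luminescence served as the cytotoxicity measure.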

For experiment [19], the target named is Beta-2 adrenergic receptor (Homo sapiens) (UniProt P07550). Kind of experiment: Adrenergic beta2 receptor (ADRB2) small molecule agonists, cell-based qHTS assay (AID 1963593).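 Also: CHO cells stably overexpressing human ADRB2.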 In a few lines:
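CHO cells stably over-expressing ADRB2 were plated overnight at 37C, then dosed with compounds plus a stimulation mix containing 100uM IBMX and 25uM Ro-20-1724 for 0.5hr at room temperature. cAMP was measured by HTRF competition, 1hr.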

Each structure is given as a SMILES string. Records with an inconclusive call do not appear. Calls of active or inactive are those of the source. Unless noted, calls follow the shape of the full dose curve.

Sequence of D(2) dopamine receptor (Homo sapiens) (P14416 whole entry, looked up): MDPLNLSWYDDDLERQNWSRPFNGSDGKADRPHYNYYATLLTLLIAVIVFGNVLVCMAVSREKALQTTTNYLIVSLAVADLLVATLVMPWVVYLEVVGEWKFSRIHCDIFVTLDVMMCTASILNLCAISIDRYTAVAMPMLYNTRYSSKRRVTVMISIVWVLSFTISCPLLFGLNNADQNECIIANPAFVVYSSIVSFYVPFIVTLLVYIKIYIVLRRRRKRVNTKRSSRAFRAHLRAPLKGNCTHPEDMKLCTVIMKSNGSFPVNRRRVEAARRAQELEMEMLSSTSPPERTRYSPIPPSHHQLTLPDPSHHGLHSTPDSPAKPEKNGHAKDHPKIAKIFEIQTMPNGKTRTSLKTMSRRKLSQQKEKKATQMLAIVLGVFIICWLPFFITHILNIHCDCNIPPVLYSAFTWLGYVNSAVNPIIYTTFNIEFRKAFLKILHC
Sequence of 5-hydroxytryptamine receptor 2A (Homo sapiens) (P28223 whole entry, looked up): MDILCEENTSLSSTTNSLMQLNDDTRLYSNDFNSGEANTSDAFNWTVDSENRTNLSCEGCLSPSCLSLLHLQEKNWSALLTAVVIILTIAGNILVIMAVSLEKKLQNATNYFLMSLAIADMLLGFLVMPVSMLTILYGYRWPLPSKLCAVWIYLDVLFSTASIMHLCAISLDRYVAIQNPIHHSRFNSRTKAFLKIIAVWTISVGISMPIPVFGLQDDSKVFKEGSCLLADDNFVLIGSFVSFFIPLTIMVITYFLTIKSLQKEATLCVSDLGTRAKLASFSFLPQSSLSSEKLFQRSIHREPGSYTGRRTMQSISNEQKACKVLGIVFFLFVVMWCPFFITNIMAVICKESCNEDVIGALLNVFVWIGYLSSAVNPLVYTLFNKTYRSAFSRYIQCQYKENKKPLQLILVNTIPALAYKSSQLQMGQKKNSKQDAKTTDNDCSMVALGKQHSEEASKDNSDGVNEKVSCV
Sequence of Beta-2 adrenergic receptor (Homo sapiens) (P07550 whole entry, looked up): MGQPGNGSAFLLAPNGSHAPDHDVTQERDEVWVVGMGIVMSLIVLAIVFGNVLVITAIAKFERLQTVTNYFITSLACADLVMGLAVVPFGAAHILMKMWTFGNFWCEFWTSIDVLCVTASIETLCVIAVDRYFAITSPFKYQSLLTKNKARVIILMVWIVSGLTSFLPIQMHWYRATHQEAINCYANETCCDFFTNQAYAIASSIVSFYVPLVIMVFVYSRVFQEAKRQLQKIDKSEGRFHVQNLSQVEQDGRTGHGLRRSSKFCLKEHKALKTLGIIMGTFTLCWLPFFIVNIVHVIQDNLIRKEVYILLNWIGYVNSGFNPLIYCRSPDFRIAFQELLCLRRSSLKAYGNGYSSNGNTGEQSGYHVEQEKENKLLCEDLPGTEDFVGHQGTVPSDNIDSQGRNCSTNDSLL
Sequence of Muscarinic acetylcholine receptor M1 (Homo sapiens) (P11229 whole entry, looked up): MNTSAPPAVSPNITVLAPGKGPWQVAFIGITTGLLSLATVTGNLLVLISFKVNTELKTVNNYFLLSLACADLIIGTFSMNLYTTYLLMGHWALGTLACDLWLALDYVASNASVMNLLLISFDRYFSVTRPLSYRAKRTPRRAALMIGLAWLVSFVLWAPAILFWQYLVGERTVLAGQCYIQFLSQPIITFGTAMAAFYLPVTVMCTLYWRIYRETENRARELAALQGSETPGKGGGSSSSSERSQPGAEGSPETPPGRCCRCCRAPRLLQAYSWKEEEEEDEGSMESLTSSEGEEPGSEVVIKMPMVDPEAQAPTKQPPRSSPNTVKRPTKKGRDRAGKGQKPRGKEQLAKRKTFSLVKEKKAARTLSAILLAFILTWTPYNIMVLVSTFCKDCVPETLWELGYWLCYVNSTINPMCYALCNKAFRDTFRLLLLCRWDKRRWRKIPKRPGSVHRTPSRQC
Sequence of Gonadotropin-releasing hormone receptor (Homo sapiens) (P30968 whole entry, looked up): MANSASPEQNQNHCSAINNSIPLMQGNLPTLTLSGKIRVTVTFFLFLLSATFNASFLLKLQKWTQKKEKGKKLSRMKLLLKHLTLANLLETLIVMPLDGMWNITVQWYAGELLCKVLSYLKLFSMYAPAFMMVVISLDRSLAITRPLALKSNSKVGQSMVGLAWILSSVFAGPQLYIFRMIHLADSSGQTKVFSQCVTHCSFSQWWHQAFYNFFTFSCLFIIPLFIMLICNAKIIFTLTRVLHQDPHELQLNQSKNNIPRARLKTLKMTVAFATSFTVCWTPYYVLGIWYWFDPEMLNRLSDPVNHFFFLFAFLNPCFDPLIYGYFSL
Sequence of KiSS-1 receptor (Homo sapiens) (Q969F8 whole entry, looked up): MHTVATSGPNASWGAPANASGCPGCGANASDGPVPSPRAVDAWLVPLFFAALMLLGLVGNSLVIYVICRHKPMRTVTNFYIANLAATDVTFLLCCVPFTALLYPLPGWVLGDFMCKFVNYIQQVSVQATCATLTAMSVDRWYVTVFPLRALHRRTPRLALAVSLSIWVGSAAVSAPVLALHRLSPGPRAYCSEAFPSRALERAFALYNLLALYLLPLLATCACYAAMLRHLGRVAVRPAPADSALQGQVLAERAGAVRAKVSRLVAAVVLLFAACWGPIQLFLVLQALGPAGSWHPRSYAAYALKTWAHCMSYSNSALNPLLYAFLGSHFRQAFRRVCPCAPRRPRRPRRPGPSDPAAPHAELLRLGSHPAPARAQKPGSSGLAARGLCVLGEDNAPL

Consider `CCC(C)(C)c1ccc(CC(C)CN2C[C@@H](C)O[C@@H](C)C2)cc1` (stereo partly specified), for which the Potency result in [1], in experiment [2], in experiment [3], in [4], in experiment [5] and in experiment [6] was “inactive” in each case. For the same compound, the Potency entry in experiment [7], in experiment [8], in [9], in [10], in experiment [12] and in experiment [13] was “inactive” each time. The Potency result in experiment [14], in [15], in experiment [16] and in experiment [17] was “inactive” each time. For the same compound, the Potency in experiment [11] was 3.65 µM (active).
As to `Cc1onc(-c2c(Cl)cccc2Cl)c1C(=O)N[C@@H]1C(=O)N2[C@@H]1SC(C)(C)[C@@H]2C(=O)O`, the Potency result in [1], in experiment [2], in experiment [3], in experiment [4], in experiment [5] and in experiment [18] was “inactive” throughout. The Potency entry in [6], in experiment [7], in [8], in experiment [9], in experiment [10] and in experiment [11] was “inactive” in each case. Besides, the Potency entry in experiment [12], in [13], in experiment [14], in experiment [15], in [19] and in [16] was “inactive” throughout. Further, the Potency entry in [17] was “inactive”.
On to `O=C(/C=C/c1ccc([N+](=O)[O-])cc1)c1ccccc1`, for which the figures for the Potency in [1] and in [6] were 54.6 µM (active) and 20.5 µM (active), respectively. For the same compound, the Potency result in experiment [2], in experiment [3], in [4], in experiment [5], in experiment [18] and in [7] was “inactive” throughout. Besides, the Potency result in experiment [8], in experiment [9], in [10], in experiment [11], in experiment [12] and in [15] was “inactive” throughout. Further, the Potency result in [16] is “inactive”.
`Cc1c(-c2ccccc2)oc2c(C(=O)OCCN3CCCCC3)cccc2c1=O`: the Potency entry in experiment [1], in experiment [2], in experiment [3], in experiment [4], in experiment [5] and in [18] was “inactive” throughout. In addition, the Potency result in experiment [6], in [7], in experiment [14], in experiment [15], in experiment [19] and in experiment [16] was “inactive” throughout.
With `CC(C)CCCCCCCOC(=O)c1ccc(C(=O)OCCCCCCCC(C)C)c(C(=O)OCCCCCCCC(C)C)c1`, the Potency in experiment [1] was 24 µM (active); in [18], 16 µM (active). Further, the Potency result in [2], in experiment [3], in experiment [4], in experiment [5], in [7] and in experiment [8] was “inactive” in each case. In addition, the Potency entry in [9], in [10], in experiment [11], in [12], in experiment [13] and in [14] was “inactive” each time. In addition, the Potency result in [16] and in experiment [17] was “inactive” in each case.
Take `COC(=O)C1=C(C)NC(C)=C(C(=O)O[C@@H]2CCCN(Cc3ccccc3)C2)[C@@H]1c1cccc([N+](=O)[O-])c1`: the Potency entry in experiment [1], in experiment [2], in experiment [3], in experiment [4], in experiment [5] and in [18] was “inactive” each time. Besides, the Potency result in experiment [6], in [7], in experiment [8], in experiment [9], in experiment [10] and in [11] was “inactive” throughout. Further, the Potency result in experiment [12], in experiment [13], in [14], in [15], in experiment [19] and in [16] was “inactive” throughout. The Potency entry in [17] was “inactive”.
As to `COc1ccccc1N1CCN(CC(O)COc2cccc3ccccc23)CC1` (stereo unspecified), the Potency entry in [1], in [2], in experiment [3], in experiment [4], in [5] and in experiment [6] was “inactive” in each case. Besides, the Potency result in experiment [7], in [10], in experiment [11], in experiment [12] and in experiment [13] was “inactive” in each case. For the same compound, the Potency is 5.79 µM (active) in experiment [9] and 33.5 µM (active) in experiment [17].

(Values after PubChem BioAssay (Tox21).)
